In PubChem BioAssay:
Calls of active or inactive are those of the source.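 Rule for the calls, unless noted: active = inhibition of the reporter signal at or above 50%; inactive = inhibition below 50%.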

How the values were obtained:
[1] = inhibitors of TNFa-induced NFkB p65 translocation, primary screen, imaging, HUVEC, MLSMR starter and 10KST1 sets (AID 438;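 active = inhibition above 20% together with a positive visual image hit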;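 note: compound added about 3h40 before a 20 min TNFalpha stimulation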;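 for inhibition: signal is the nuclear over cytoplasmic p65 intensity ratio per well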); details: HUVEC TNFa-induced p65 nuclear translocation; cell count: measured here: nuclei count (cytotoxicity indicator), at 2.08 µM; inhibition: at 2 µM, stronger effect = higher value, 0% TNFa-plus-vehicle, 100% no-TNFa wells
[2] = inhibitors of mutant huntingtin aggregation, primary screen, imaging, exon1htt(103Q)mCFP cells, high-content imaging (AID 483;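 active = visual image review flags a hit and inhibition of aggregation exceeds 20%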;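 note: compound exposure lasted 3 days before fixation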;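 for nuclei count: percent of the per-plate median nuclei count of sample wells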); details: exon1htt(103Q)mCFP cell line, aggregate imaging, at 2 µM; inhibition of aggregation: stronger effect = higher value; nuclei count: measured here: cell count, toxicity
[3] = inhibitors of E-selectin induction by TNFa, primary screen, imaging, HUVEC, immunofluorescence, MLSMR starter and 10KST1 sets (AID 487;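 active = visually confirmed hit in the image check and inhibition above 20%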;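 for inhibition: signal is fraction of cell area covered by stained E-selectin grains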;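 for nuclei count: 100% = median nuclei count of all wells on the same plate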); details: HUVEC TNFalpha-induced E-selectin immunofluorescence imaging, at 2 µM; inhibition: stronger effect = higher value; nuclei count: measured here: cell number, toxicity
[4] = target: Voltage-gated potassium channel subunit beta-2 (Rattus norvegicus) (UniProt P62483); test: KvBeta enzyme negative modulators, primary screen, biochemical, NADPH fluorescence (AID 622;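 active = fluorescence slope higher than the sample average by over 3 SD, cut at about -0.22 in these data, passing the limit was not always enough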;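 note: slope of raw intensity against log time taken from 70 to 1610 s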); details: recombinant KvBeta, 4-cyanobenzaldehyde reduction, at 10 µM, stronger effect = higher value
[5] = target: Voltage-gated potassium channel subunit beta-2 (Rattus norvegicus) (UniProt P62483); test: KvBeta positive modulators, primary screen, biochemical, NADPH fluorescence (AID 623;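 active = NADPH fluorescence slope more negative than the mean of all samples by about 3 SD, 99.7% confidence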;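 note: fluorescence intensity change per second fitted from 20 to 320 s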); details: Recombinant KvBeta, NADPH fluorescence decrease slope, 10 min; at 10 µM; stronger effect = lower value
[6] = target: Muscarinic acetylcholine receptor M4 (Homo sapiens) (UniProt P08173); test: compounds altering M4/GIRK thallium flux, either direction, primary screen, M4 allosteric agonist project, cell-based, HEK293 M4/GIRK, BTC-AM (AID 625;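 active = fluorescence slope after compound addition differing from the mean of all tested samples at 99.7% confidence, mostly higher but some lower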;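 note: thallium influx through GIRK channels coupled to M4 in HEK293 cells with BTC-AM dye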); details: at 10 µM, actives lie on both sides
[7] = inhibitors of Sendai virus-induced IRF3 signaling, primary screen, TLR/RLR signaling modifier project, cell-based, Sendai virus stimulus, luciferase, 10K MLSCN set (AID 602276;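 active = inhibition at or above 50% at 10 µM; inactive = inhibition below 50%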;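 note: firefly luciferase from ISG56 promoter only with Renilla not read in this screen; 0% = Sendai virus plus DMSO and 100% = medium plus DMSO without virus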); details: HEK293 RL24 IRF3 luciferase reporter, at 10 µM, stronger effect = higher value
[8] = inhibitors of poly I:C-induced TLR3 signaling, primary screen, cell-based, poly I:C stimulus, luciferase, 10K MLSCN set (AID 602277); details: HEK293-TLR3 RL24 IRF3 luciferase reporter, at 10 µM, stronger effect = higher value
[9] = target: Alpha-2C adrenergic receptor (Homo sapiens) (UniProt P18825); test: modulators of alpha2C/GIRK thallium flux, primary screen, cell-based, HEK293 alpha2C/GIRK1/2 (AID 624;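 active = fluorescence slope after compound addition differing from the mean of all screened samples at 99.7% confidence, in either direction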;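 note: slope of fluorescence ratio to pre-addition baseline per second over 15 to 24 s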); details: thallium flux BTC fluorescence, at 10 µM, actives lie on both sides
[10] = inhibitors of larval lipid processing in zebrafish, primary screen, whole organism, PED6 fluorescence, gall bladder and intestine (AID 686;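 active = a full or partial loss of lipid-probe fluorescence in the fish gall bladder, intestine or both, judged by eye; inactive = no fluorescence loss, or compound toxic to the fish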;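 note: larvae 5 to 7 days old with five fish per well; signal comes from phospholipase A2 cleavage of quenched PED6 carried via bile; overnight exposure to compound and PED6 before scoring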); details: Zebrafish larvae PED6 lipid processing, fluorescence scoring; screened at 20 µM (by protocol)
[11] = DUSP6 inhibitors restoring Erk phosphorylation by chemical complementation, primary imaging in DUSP6-transfected HeLa (AID 609;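 active = compounds giving at least 50% inhibition in the cell-based MKP-3 phosphatase rescue imaging test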;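 for inhibition: phospho-Erk level distribution per well compared with pooled transfected vehicle control wells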); details: HeLa MKP-3 transfected, phospho-Erk imaging KS statistic, at 10 µM, cells stimulated with TPA for 15 min
[12] = target: Dual specificity protein phosphatase 6 (Homo sapiens) (UniProt Q16828); test: as above; details: HeLa MKP-3 transfected, phospho-Erk imaging KS statistic; at 10 µM; stronger effect = higher value; cells stimulated with TPA for 15 min
Chain of Dual specificity protein phosphatase 6 (Homo sapiens) (Q16828 whole entry, looked up): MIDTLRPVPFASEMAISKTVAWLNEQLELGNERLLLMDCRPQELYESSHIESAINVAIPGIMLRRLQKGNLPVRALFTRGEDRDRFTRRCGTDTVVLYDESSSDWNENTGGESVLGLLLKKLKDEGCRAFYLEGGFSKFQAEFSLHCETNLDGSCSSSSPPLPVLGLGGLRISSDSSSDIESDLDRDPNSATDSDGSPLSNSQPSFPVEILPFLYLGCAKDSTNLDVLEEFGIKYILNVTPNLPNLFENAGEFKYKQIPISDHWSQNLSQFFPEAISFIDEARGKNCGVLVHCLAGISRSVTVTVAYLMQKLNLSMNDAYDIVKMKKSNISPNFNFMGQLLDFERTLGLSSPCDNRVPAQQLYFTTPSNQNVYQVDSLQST

Chain of Muscarinic acetylcholine receptor M4 (Homo sapiens) (P08173 whole entry, looked up): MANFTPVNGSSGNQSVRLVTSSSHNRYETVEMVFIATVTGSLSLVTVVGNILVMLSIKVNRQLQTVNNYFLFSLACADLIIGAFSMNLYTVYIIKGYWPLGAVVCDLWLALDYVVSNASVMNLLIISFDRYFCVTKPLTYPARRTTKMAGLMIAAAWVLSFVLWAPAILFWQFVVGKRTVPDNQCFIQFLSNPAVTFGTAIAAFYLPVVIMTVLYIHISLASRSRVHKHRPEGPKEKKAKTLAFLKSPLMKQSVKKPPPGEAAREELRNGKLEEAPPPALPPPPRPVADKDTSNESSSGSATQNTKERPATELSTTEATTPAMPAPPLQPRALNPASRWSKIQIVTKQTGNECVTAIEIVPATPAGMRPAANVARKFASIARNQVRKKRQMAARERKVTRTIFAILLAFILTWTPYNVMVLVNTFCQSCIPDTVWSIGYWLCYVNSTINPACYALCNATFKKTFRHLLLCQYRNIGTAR
Chain of Voltage-gated potassium channel subunit beta-2 (Rattus norvegicus) (P62483 whole entry, looked up): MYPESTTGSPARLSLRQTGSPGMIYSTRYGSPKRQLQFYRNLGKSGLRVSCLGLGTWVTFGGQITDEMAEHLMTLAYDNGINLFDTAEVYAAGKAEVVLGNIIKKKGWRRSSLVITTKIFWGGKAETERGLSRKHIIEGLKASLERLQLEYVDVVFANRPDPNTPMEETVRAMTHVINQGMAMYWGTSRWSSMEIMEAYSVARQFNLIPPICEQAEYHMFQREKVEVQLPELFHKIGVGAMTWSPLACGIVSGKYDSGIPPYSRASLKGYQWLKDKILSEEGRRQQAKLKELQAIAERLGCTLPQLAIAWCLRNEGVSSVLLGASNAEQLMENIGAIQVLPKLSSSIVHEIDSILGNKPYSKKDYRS
Chain of Alpha-2C adrenergic receptor (Homo sapiens) (P18825 whole entry, looked up): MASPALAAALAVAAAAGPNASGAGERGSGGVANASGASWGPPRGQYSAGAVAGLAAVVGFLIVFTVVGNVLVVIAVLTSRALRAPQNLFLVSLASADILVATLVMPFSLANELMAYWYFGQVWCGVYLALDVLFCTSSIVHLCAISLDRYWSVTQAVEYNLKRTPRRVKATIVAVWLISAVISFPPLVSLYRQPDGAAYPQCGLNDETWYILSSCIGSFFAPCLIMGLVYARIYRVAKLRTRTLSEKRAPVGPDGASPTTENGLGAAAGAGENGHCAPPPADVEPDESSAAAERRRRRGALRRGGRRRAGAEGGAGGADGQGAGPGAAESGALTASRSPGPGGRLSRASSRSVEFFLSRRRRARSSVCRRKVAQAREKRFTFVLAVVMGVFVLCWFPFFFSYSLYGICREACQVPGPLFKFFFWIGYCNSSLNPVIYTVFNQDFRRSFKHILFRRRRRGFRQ

Compound | cell count [1] | inhibition [1] | inhibition of aggregation [2] | nuclei count [2] | inhibition [3] | nuclei count [3] | fluorescence slope [4] | NADPH fluorescence slope [5] | fluorescence slope [6] | inhibition [7] | inhibition [8] | slope [9] | outcome [10] | z-score ([11]; measured here: cell density z-score) | z-score ([11]; measured here: nuclear c-Myc green intensity z-score) | z-score ([11]; measured here: nuclear pErk red intensity z-score, stronger effect = higher value) | inhibition [12]
CCn1c(SCC(=O)Nc2nnc(C)s2)nnc1-c1ccncc1 | 554 | -17.9% (inactive) | 25.6% (inactive) | 92.8% | -53.1% (inactive) | 114% | -0.301 (inactive) | -5.1e-05 (inactive) | 0.00811 (inactive) | 15.2% (inactive) | 0.883% (inactive) | – | – | – | – | – | –
CC(C)C12CN3CC(C(C)C)(CN(C1)C3c1ccc3c(c1)OCO3)C2=O (stereo not drawn) | 412 | 10.8% (inactive) | -9.1% (inactive) | 98.4% | – | – | -0.304 (inactive) | -1e-05 (inactive) | – | 11.3% (inactive) | 20.8% (inactive) | 0.00697 (inactive) | inactive | – | – | – | –
COc1cccc(C(=O)Nc2cnc(NC(=O)c3ccco3)cc2C)c1 | 463 | 12.5% (inactive) | -2.9% (inactive) | 98.1% | – | 119% | -0.567 (inactive) | -5.3e-05 (inactive) | 0.00623 (inactive) | 5.68% (inactive) | -23.5% (inactive) | – | – | – | – | – | –
CCn1c(=O)cc(SCC(=O)Nc2ccc3c(c2)OCO3)c2ccccc21 | 368 | 3.1% (inactive) | 1.5% (inactive) | 97.6% | -7.2% (inactive) | 115% | -0.432 (inactive) | 4e-05 (inactive) | 0.00544 (inactive) | -16.8% (inactive) | -13.5% (inactive) | – | – | – | – | – | –
CCCCc1oc2ccccc2c1C(=O)c1cc(I)c(OCCN(CC)CC)c(I)c1 | 651 | -9% (inactive) | – | – | -235% (inactive) | 136% | -0.467 (inactive) | -4.3e-05 (inactive) | – | 9.88% (inactive) | 43.5% (inactive) | 0.00817 (inactive) | – | 0.542 | -0.674 | 0.954 | 5.42% (inactive)
CCC(=O)N1CCc2cc(S(=O)(=O)CCC(=O)Nc3nc(C)cs3)ccc21 | 606 | 5.7% (inactive) | 9.7% (inactive) | 95.8% | -144% (inactive) | 158% | -0.439 (inactive) | 7.6e-05 (inactive) | 0.00524 (inactive) | 19.2% (inactive) | 21.5% (inactive) | – | – | – | – | – | –
C=CCC(Nc1ccco1)c1ccccc1 (stereo not drawn) | 393 | 2.5% (inactive) | 3.4% (inactive) | 112% | -17.9% (inactive) | 114% | -0.498 (inactive) | -2.9e-05 (inactive) | 0.00454 (inactive) | 19% (inactive) | 19.6% (inactive) | – | – | – | – | – | –
COc1cccc(Oc2ccc(N)cn2)c1 | 392 | -4.4% (inactive) | -4.1% (inactive) | 100% | -126% (inactive) | 114% | -0.537 (inactive) | -0.000148 (inactive) | 0.0033 (inactive) | -7.7% (inactive) | 1.94% (inactive) | – | – | – | – | – | –
